# Source: PubChem BioAssay AID1159580 (chemical genetic matrix, 2015)
# Screen size: about 5,500 compounds; about 2,000 (36%) were called active. Roughly 18% stayed inconclusive and do not appear here. The list shows a part of the results. Values without a mark were called inactive. No stated cut-off is given here; in the data, active means normalized growth mostly below about 0.91 (no sharp cut-off); inconclusive means no clear call, values can overlap the other calls; inactive means mostly above about 0.92.
# Assay: chemical genetic growth profiling, strain panel (AID 1159580);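 further: tested at 20 µM; growth read once vehicle control cultures reached saturation at 30 °C; 1 = growth at the plate median or of vehicle wells; lower values mean less growth of the strain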
# Details: growth OD
structure (smiles),measurement,setting,value
C#CCCCCCCCCCCCC(=O)CC(O)COC(C)=O (centres undefined),normalized growth,"S. cerevisiae deletion strains, locus YJR043C, strain POL32, active compounds read low",0.865
same,normalized growth,"S. cerevisiae deletion strains, locus YJR075W, strain HOC1, active compounds read low",0.771 (active)
same,normalized growth,"S. cerevisiae deletion strains, locus YKL009W, strain mrt4, active compounds read low",0.901
same,normalized growth,"S. cerevisiae deletion strains, locus YKL068W, active compounds read low",0.977
same,normalized growth,"S. cerevisiae deletion strains, locus YKL085W, strain MDH1 (second series), active compounds read low",0.958
same,normalized growth,"S. cerevisiae deletion strains, locus YKL085W, strain MDH1, active compounds read low",0.958
same,normalized growth,"S. cerevisiae deletion strains, locus YKL160W, strain elf1, active compounds read low",0.969
same,normalized growth,"S. cerevisiae deletion strains, locus YKL190W, strain CNB1, active compounds read low",0.82 (active)
same,normalized growth,"S. cerevisiae deletion strains, locus YKR001C, strain vps1, active compounds read low",0.754 (active)
same,normalized growth,"S. cerevisiae deletion strains, locus YKR026C, strain gcn3, active compounds read low",0.991
same,normalized growth,"S. cerevisiae deletion strains, locus YKR091W, strain srl3, active compounds read low",0.988
same,normalized growth,"S. cerevisiae deletion strains, locus YLL001W, strain dnm1, active compounds read low",1
same,normalized growth,"S. cerevisiae deletion strains, locus YLL026W, active compounds read low",0.995
same,normalized growth,"S. cerevisiae deletion strains, locus YLL041C, strain sdh2, active compounds read low",0.989
same,normalized growth,"S. cerevisiae deletion strains, locus YLR027C, strain aat2, active compounds read low",0.994
same,normalized growth,"S. cerevisiae deletion strains, locus YLR039C, strain RIC1, active compounds read low",0.688
same,normalized growth,"S. cerevisiae deletion strains, locus YLR058C, strain SHM2, active compounds read low",0.86 (active)
same,normalized growth,"S. cerevisiae deletion strains, locus YLR102C, strain apc9, active compounds read low",0.97
same,normalized growth,"S. cerevisiae deletion strains, locus YLR221C, strain rsa3, active compounds read low",0.935
same,normalized growth,"S. cerevisiae deletion strains, locus YLR258W, strain gsy2, active compounds read low",0.972
same,normalized growth,"S. cerevisiae deletion strains, locus YLR262C, strain YPT6 (second series), active compounds read low",0.807 (active)
same,normalized growth,"S. cerevisiae deletion strains, locus YLR262C, strain YPT6, active compounds read low",0.655
same,normalized growth,"S. cerevisiae deletion strains, locus YLR268W, strain sec22, active compounds read low",0.784 (active)
same,normalized growth,"S. cerevisiae deletion strains, locus YLR320W, strain mms22, active compounds read low",0.845 (active)
same,normalized growth,"S. cerevisiae deletion strains, locus YLR330W, strain CHS5, active compounds read low",0.753 (active)
same,normalized growth,"S. cerevisiae deletion strains, locus YLR342W, strain FKS1 (second series), active compounds read low",0.794
same,normalized growth,"S. cerevisiae deletion strains, locus YLR342W, strain FKS1, active compounds read low",0.953
same,normalized growth,"S. cerevisiae deletion strains, locus YLR357W, strain rsc2, active compounds read low",1.01
same,normalized growth,"S. cerevisiae deletion strains, locus YLR370C, strain arc18, active compounds read low",0.978
same,normalized growth,"S. cerevisiae deletion strains, locus YLR371W, strain rom2, active compounds read low",0.964
same,normalized growth,"S. cerevisiae deletion strains, locus YLR384C, strain iki3, active compounds read low",0.996
same,normalized growth,"S. cerevisiae deletion strains, locus YLR418C, strain cdc73, active compounds read low",0.364 (active)
same,normalized growth,"S. cerevisiae deletion strains, locus YML016C, strain PPZ1, active compounds read low",0.994
same,normalized growth,"S. cerevisiae deletion strains, locus YML032C, strain rad52, active compounds read low",0.86 (active)
same,normalized growth,"S. cerevisiae deletion strains, locus YML120C, strain ndi1, active compounds read low",0.986
same,normalized growth,"S. cerevisiae deletion strains, locus YML124C, strain tub3, active compounds read low",0.974
same,normalized growth,"S. cerevisiae deletion strains, locus YMR058W, strain fet3, active compounds read low",0.97
same,normalized growth,"S. cerevisiae deletion strains, locus YMR078C, strain ctf18, active compounds read low",0.961
same,normalized growth,"S. cerevisiae deletion strains, locus YMR125W, strain sto1, active compounds read low",0.979
same,normalized growth,"S. cerevisiae deletion strains, locus YMR129W, active compounds read low",0.999
same,normalized growth,"S. cerevisiae deletion strains, locus YMR205C, strain PFK2, active compounds read low",0.893
same,normalized growth,"S. cerevisiae deletion strains, locus YMR223W, strain ubp8, active compounds read low",0.841 (active)
same,normalized growth,"S. cerevisiae deletion strains, locus YMR231W, strain pep5, active compounds read low",0.957
same,normalized growth,"S. cerevisiae deletion strains, locus YMR263W, strain SAP30, active compounds read low",0.848 (active)
same,normalized growth,"S. cerevisiae deletion strains, locus YMR307W, strain GAS1, active compounds read low",0.99
same,normalized growth,"S. cerevisiae deletion strains, locus YNL067W, strain RPL9B, active compounds read low",0.742 (active)
same,normalized growth,"S. cerevisiae deletion strains, locus YNL071W, strain lat1, active compounds read low",0.748 (active)
same,normalized growth,"S. cerevisiae deletion strains, locus YNL128W, strain TEP1, active compounds read low",0.872
same,normalized growth,"S. cerevisiae deletion strains, locus YNL153C, strain GIM3, active compounds read low",0.826 (active)
same,normalized growth,"S. cerevisiae deletion strains, locus YNL209W, strain ssb2, active compounds read low",0.981
same,normalized growth,"S. cerevisiae deletion strains, locus YNL233W, strain BNI4, active compounds read low",0.685 (active)
same,normalized growth,"S. cerevisiae deletion strains, locus YNL248C, strain rpa49, active compounds read low",0.973
same,normalized growth,"S. cerevisiae deletion strains, locus YNL250W, strain rad50, active compounds read low",0.989
same,normalized growth,"S. cerevisiae deletion strains, locus YNL271C, strain bni1, active compounds read low",0.965
same,normalized growth,"S. cerevisiae deletion strains, locus YNL298W, strain CLA4, active compounds read low",0.898 (active)
same,normalized growth,"S. cerevisiae deletion strains, locus YNL307C, strain MCK1, active compounds read low",0.166 (active)
same,normalized growth,"S. cerevisiae deletion strains, locus YNL322C, strain KRE1 (second series), active compounds read low",0.985
same,normalized growth,"S. cerevisiae deletion strains, locus YNL322C, strain KRE1, active compounds read low",0.971
same,normalized growth,"S. cerevisiae deletion strains, locus YNR049C, strain mso1, active compounds read low",0.982
same,normalized growth,"S. cerevisiae deletion strains, locus YNR052C, strain pop2, active compounds read low",0.931
same,normalized growth,"S. cerevisiae deletion strains, locus YOL006C, strain TOP1, active compounds read low",0.637
same,normalized growth,"S. cerevisiae deletion strains, locus YOL012C, strain htz1",0.999
same,normalized growth,"S. cerevisiae deletion strains, locus YOL147C, strain pex11, active compounds read low",0.71 (active)
same,normalized growth,"S. cerevisiae deletion strains, locus YOR001W, strain rrp6, active compounds read low",0.966
same,normalized growth,"S. cerevisiae deletion strains, locus YOR061W, strain CKA2, active compounds read low",0.514 (active)
same,normalized growth,"S. cerevisiae deletion strains, locus YOR069W, strain VPS5, active compounds read low",0.978
same,normalized growth,"S. cerevisiae deletion strains, locus YOR070C, strain gyp1, active compounds read low",0.964
same,normalized growth,"S. cerevisiae deletion strains, locus YOR080W, strain dia2, active compounds read low",0.977
same,normalized growth,"S. cerevisiae deletion strains, locus YOR083W, strain WHI5, active compounds read low",0.967
same,normalized growth,"S. cerevisiae deletion strains, locus YOR106W, strain vam3, active compounds read low",0.889
same,normalized growth,"S. cerevisiae deletion strains, locus YOR136W, strain idh2, active compounds read low",0.929
same,normalized growth,"S. cerevisiae deletion strains, locus YOR144C, strain elg1, active compounds read low",0.93 (active)
same,normalized growth,"S. cerevisiae deletion strains, locus YOR184W, strain ser1, active compounds read low",0.62 (active)
same,normalized growth,"S. cerevisiae deletion strains, locus YOR265W, strain rbl2, active compounds read low",0.982
same,normalized growth,"S. cerevisiae deletion strains, locus YOR270C, strain vph1, active compounds read low",0.932
same,normalized growth,"S. cerevisiae deletion strains, locus YOR290C, strain snf2, active compounds read low",0.903
same,normalized growth,"S. cerevisiae deletion strains, locus YOR316C, strain cot1, active compounds read low",0.962
same,normalized growth,"S. cerevisiae deletion strains, locus YPL051W, strain arl3, active compounds read low",0.926
same,normalized growth,"S. cerevisiae deletion strains, locus YPL055C, strain LGE1, active compounds read low",0.612 (active)
same,normalized growth,"S. cerevisiae deletion strains, locus YPL078C, strain atp4, active compounds read low",0.976
same,normalized growth,"S. cerevisiae deletion strains, locus YPL106C, strain sse1, active compounds read low",1.01
same,normalized growth,"S. cerevisiae deletion strains, locus YPL240C, strain hsp82, active compounds read low",0.977
same,normalized growth,"S. cerevisiae deletion strains, locus YPL241C, strain CIN2, active compounds read low",0.96
same,normalized growth,"S. cerevisiae deletion strains, locus YPR119W, strain clb2, active compounds read low",0.98
same,normalized growth,"S. cerevisiae deletion strains, locus YPR141C, strain kar3, active compounds read low",0.959
same,normalized growth,"S. cerevisiae deletion strains, locus YPR163C, strain tif3, active compounds read low",0.626 (active)
same,normalized growth,"S. cerevisiae deletion strains, locus YPR167C, strain met16, active compounds read low",0.947
same,normalized growth,"S. cerevisiae deletion strains, strain wtn01, active compounds read low",0.801 (active)
same,normalized growth,"S. cerevisiae strains, strain wild type, active compounds read low",0.83 (active)
